# Source: PubChem (National Center for Advancing Translational Sciences (NCATS))
# CHX counter – counter-screen for Shiga toxin inhibitors: cycloheximide protein synthesis inhibition; 12% of 300,000 active; cell reporter, cycloheximide protein synthesis inhibition counterscreen; max response, %; in the data active = max response mostly above about 13%, no sharp cut-off; inactive = mostly below about 14%; note: read at 38.3 µM for the half of the compounds with a filed dose; 0% is about no effect
# AMA1-RON2 inh – inhibitors of Plasmodium falciparum AMA1-RON2 interaction; AlphaScreen AMA1-biotinylated RON2 peptide binding; Potency, µM (highest dose often 58.2 µM), for the others: at the highest dose activity change, negative = inhibition, actives largely listed as inhibitors; 0.2% of 360,000 active; AID 720542;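 note: potency is the fitted concentration of half-maximal effect; 0% = vehicle wells and -100% = peptide control; nearly all actives have a fitted effect of over 45% in size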
#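 AMA1 (3D7) with his tag at 25 nM final met compounds first, then biotinylated RON2 peptide at 25 nM; detection used donor plus acceptor beads, 10 µg/mL apiece, read by AlphaScreen after 30 min at room temperature.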
# Pf growth 48h – inhibits P. falciparum growth in the first generation, 48 h; P. falciparum luciferase growth in erythrocytes, 48 h; Potency, µM (titrated, usually from 28.7 µM), for inactives: at the highest dose activity change, negative = inhibition, most hits filed as inhibitors; 5.9% of 310,000 active; AID 504832; note: potency is the fitted concentration of half-maximal effect; % is set by controls: 0 for no effect and ±100 for the full control effect
#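 In quantitative HTS format, infected erythrocytes bearing luciferase-reporter parasites were treated for a single generation at 37 C. Luminescence after adding detection reagent served as the growth measure.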
# Shiga inhibitor – inhibitors of Shiga toxin in Vero cells; inhibition, % at 38.7 µM; 9.2% of 290,000 active; Vero cells, Shiga toxin protein synthesis inhibition reporter; in the data active = inhibition mostly above about 28%, no sharp cut-off; inactive = mostly below about 43%; note: 0% is about no effect
# Pf growth 96h – P. falciparum growth inhibition at 96 hours; Potency, µM (top dose mostly 28.7 µM), for inactives: at the highest dose activity change, negative = inhibition, usual class: inhibitors; 6.9% of 320,000 active; P. falciparum luciferase reporter growth, 96 h; note: potency is the fitted concentration of half-maximal effect; % is set by controls: 0 for no effect and ±100 for the full control effect
#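 Infected RBCs, 2% Hct / 0.05% parasitemia final; luciferase-reporter P. falciparum; cpd 96 h, 37 C, 5% CO2; luciferase detection reagent; luminescence.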
# HCV inh – blocks hepatitis C virus. Huh7.5.1 HCVcc-Cre infection, luciferase reporter, 44 h. Potency, µM (highest dose often 41.8 µM), inactives show top-dose activity change, negative = inhibition, hits mostly inhibitors. 3.4% of 340,000 active. AID 651820; note: potency is the fitted concentration of half-maximal effect; % is set by controls: 0 for no effect and ±100 for the full control effect
#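 Infectious HCVcc-Cre (~0.5 moi) was added to cells just after compound, with cells seeded 4 h earlier at 1,000 per well. Luciferase activity after 44 h culture reported infection; substrate was incubated 15 min at room temperature before reading.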
# The depositor's hits bear a star; ? = inconclusive; · = not tested or not shown; [ ] = another dose, or the depositor's remark. Hits are enriched below; roughly 21% of the tested compounds scored in any of these assays. Unless noted, calls come from the whole dose curve; as a rule, active = well fitted curve in the direction sought with a large enough effect; inconclusive = small, poorly fitted or top-dose-only effect, or another doubt; inactive = no such curve, though single readings can be large; an effect the other way counts as inactive or inconclusive.
SMILES,CHX counter,AMA1-RON2 inh,Pf growth 48h,Shiga inhibitor,Pf growth 96h,HCV inh
CC(NC(=O)COC(=O)CNS(=O)(=O)/C=C/c1ccccc1)c1ccccc1 (configuration not stated),·,0%,-13%,·,8%,7%
Cc1ccc(SCC(=O)OCC(=O)N(CCC#N)c2ccccc2)cc1,·,0%,-1%,·,0%,18%
CN(Cc1ccccc1)C(=O)c1ccc([N+](=O)[O-])o1,19*,50%,9.3µM*,42*,26%,?
Nc1nc(OCC(F)(F)F)cc(Oc2ccccc2F)n1,22*,-8%,4%,80*,23%,-25%
COc1cccc(COC(=O)Cc2ccc(S(=O)(=O)N3CCOCC3)s2)c1OC,·,16%,?,·,-2%,5%
O=C(Nc1cccc2cccnc12)C1CCCC1,9,16%,12%,15,4%,6%
Oc1ccc(Cl)cc1N=Nc1ccccc1,27*,?,42%,37,?,-5%
Nc1nc(CSc2ncn(-c3ccccc3)n2)cs1,38*,3%,235%,92*,23%,?
Cc1cccc(NC(=O)Cn2c(O)c(N=NC(N)=S)c3ccccc32)c1,2,33%,-10%,3,15µM*,?
Oc1ccc(Cl)cc1Sc1cc(Cl)ccc1O,·,-15%,?,·,13µM*,?
CC1(c2ccc(Cl)cc2)NC(=O)N(CN2CCOCC2)C1=O (configuration not stated),-5,-11%,1%,10,40%,7%
Cc1cc(C)nc(SCc2nc3nc(C)cc(C)n3c2Br)n1,-3,-5%,10µM*,-1,1.5µM*,3%
Cc1ccc(S(=O)(=O)c2nnn3c2nc(NC2CCN(Cc4ccccc4)CC2)c2ccccc23)cc1C,7,-7%,2.9µM*,-5,?,?
O=S1(=O)C2CC3C=CC2(O3)C(O)C(Cc2ccccc2)N1Cc1cccc(F)c1 (configuration not stated),-4,·,·,14,·,·
Cc1ccccc1OCC(=O)OCC(=O)NC1CCCCCC1,·,-7%,2%,·,24%,7%
Cc1ccc(C)c(N2CCN(S(=O)(=O)c3ccc4c(c3)CCC(=O)N4)CC2)c1,0,·,41%,15,0%,·
O=C(CSc1nnc(C2CCCCC2)o1)N1CCCCC1,31*,0%,13%,81*,30%,6%
COc1ccc(CNC(=O)COC(=O)c2ccc(OCC3CCCO3)cc2)cc1 (configuration not stated),·,-3%,?,·,?,-2%
Cc1ccccc1-n1c(SCC(=O)NC(N)=O)nc2sc(-c3ccccc3)cc2c1=O,18*,13%,?,24,?,?
Cc1ccc(S(=O)(=O)NC(=O)C2(C)CCN2C(=O)CCc2ccc(Cl)cc2Cl)nc1 (configuration not stated),·,95%,·,·,·,·
O=C(CCc1nc(-c2ccccc2)no1)NCc1ccccc1CN1CCOCC1,·,-10%,19%,·,?,10%
COc1cc(C(C)=O)ccc1Oc1ncnc2c1cnn2-c1ccc(F)cc1,54*,16%,164%,106*,177%,?
O=C(NC1CCCC1)C(c1ccccc1)N(C(=O)c1ccno1)c1cccnc1 (configuration not stated),-3,0%,·,6,·,-3%
CCn1c(SCC(=O)Nc2nccs2)nnc1-c1ccc(S(=O)(=O)N2CCCCCC2)cc1,-7,24%,·,-22,-7%,?
CSCC[C@H](NC(=O)OC(C)(C)C)c1nnc(SCc2ccc(F)cc2)o1,-4,-5%,?,19,?,?
SMILES,CHX counter,AMA1-RON2 inh,Pf growth 48h,Shiga inhibitor,Pf growth 96h,HCV inh
COCCN(C(=O)COC(=O)c1ccc2c(c1)OCCO2)c1c(N)n(Cc2ccccc2)c(=O)[nH]c1=O,·,0%,?,·,-17%,14%
CCC1CCCCN1CCCNC(=O)c1cc2c(=O)oc3ccc(C)cc3c2s1 (configuration not stated),-3,4%,?,-2,99%,13µM*
Cc1cn(CC(=O)NCc2nc3ccccc3[nH]2)c(=O)[nH]c1=O,·,-1%,·,·,·,·
N#Cc1cc2c(nc1SCC1COc3ccccc3O1)CCC2 (configuration not stated),35*,1%,34%,58*,·,?
COc1ccc(/C=N\NC(=O)c2ccccc2Br)cc1COc1ccccc1,-1,0%,9%,-21,-20%,14µM*
O=C(N/N=C/c1ccccn1)c1ccc(N/N=C/c2ccccn2)cc1,29*,20%,?,63*,?,14%
Cc1ccccc1NC(=O)COC(=O)c1c[nH]c(=O)[nH]c1=O,-2,-3%,1%,21,0%,34%
Cc1cc(N2CCN(C)CC2)nc2ccc(NC(=O)c3ccc4c(c3)OCO4)cc12,20*,9%,9.3µM*,38,·,10µM*
O=C(Nc1ccccc1)Nc1cccc2ccccc12,19*,-17%,38%,27,0%,?
COc1ccccc1-c1noc2ncnc(Nc3ccc4c(c3)OCO4)c12,-4,-4%,-8%,16,?,24%
Cc1nn2c(N3CCN(C)CC3)c3c(nc2c1-c1ccccc1)CCCC3,-3,2%,66%,-12,9.3µM*,-3%
COc1ccc(CCN2CCCC(CN(C)C(=O)c3ccoc3)C2)cc1 (configuration not stated),52*,2%,0%,142*,0%,21%
FC(F)(F)c1ccccc1Cc1c(-c2cccc(Cl)c2)nc2c3ccccc3ccn12,·,6%,·,·,·,·
CC(C)(C)c1cnnn1-c1ccc(/C=N/Nc2ccc([N+](=O)[O-])cc2)cc1,-1,12%,12µM*,-13,-61%,?
COc1ccc2nc(NC(=O)Nc3ccccc3)sc2c1,56*,2%,-10%,92*,?,-25%
CCc1sc(C(=O)Nc2ncccc2C)cc1C,41*,6%,45%,55,-15%,6%
Cc1cc(C)n2nc(-c3sccc3-n3c(C)ccc3C)cc2n1,5,-1%,?,-1,?,8.9µM*
NC(=O)C1CCN(c2ncnc3c2c(-c2ccccc2)cn3-c2ccccc2)CC1,-6,0%,·,-17,10µM*,-28%
COc1cc(OC)cc(-n2nnnc2SCC(=O)N2CCCC2)c1,-3,9%,15%,2,?,-12%
Cc1ccc(-c2cc(C(=O)NCCCN3CCOCC3)c3ccccc3n2)cc1,·,-3%,?,·,?,-4%
COc1ccc(OC)c2sc(N(CCCN(C)C)C(=O)CCS(=O)(=O)c3ccccc3)nc12,·,-11%,?,·,20%,?
